PubChem BioAssay (Tox21)
Inconclusive results are not listed. A call without a number means that no potency is given here. Calls of active or inactive are those of the source. Unless noted, calls follow the shape of the dose curve; as a rule, active = well fitted curve in the direction sought with a large enough effect in the repeat runs; inconclusive = weak or mixed curves; inactive = no such curve, though single readings can be large; an effect the other way counts as inactive or inconclusive.

How the values were obtained:
[1] = A CellTox Green Cytotoxicity Assay to monitor cytotoxicity in HEK293 cells - 32 hour (AID 1224881); also: nearly all actives have a fitted effect of over 40% in size; also: potency is read from the fitted curve at half-maximal effect
How it was run: (§1)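 Each value comes from one timepoint of a single continuous run in which HEK293 cells with CellTox Green were exposed to compound for up to 40 h at 37 C, dye fluorescence rising with cell death.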

[2] = A CellTox Green Cytotoxicity Assay to monitor cytotoxicity in HepG2 cells - 0 hour (AID 1224882); also: nearly all actives have a fitted effect of over 35% in size
How it was run: (§2)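 Continuous culture of HepG2 cells with a membrane-impermeant DNA dye; rising fluorescence marks dead cells. Compound exposure lasted up to 40 h at 37 C, with reads every 8 h from 0 h.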

[3] = A CellTox Green Cytotoxicity Assay to monitor cytotoxicity in HepG2 cells - 32 hour (AID 1224883); also: nearly all actives have a fitted effect of over 50% in size; also: potency is read from the fitted curve at half-maximal effect
How it was run: as §2

[4] = A CellTox Green Cytotoxicity Assay to monitor cytotoxicity in HEK293 cells - 8 hour (AID 1224884); also: nearly all actives have a fitted effect of over 35% in size; also: potency is read from the fitted curve at half-maximal effect
How it was run: as §1

[5] = qHTS RealTime-Glo MT Cell Viability Assay in HepG2 cells - 16 hour (AID 1224885); also: nearly all actives have a fitted effect of over 50% in size; also: potency is read from the fitted curve at half-maximal effect
How it was run: (§3)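 HepG2 cells were seeded at 600 cells/well together with NanoLuc luciferase and a cell-permeant prosubstrate, preincubated 5 h at 37 C/5% CO2, then pin-dosed with compounds in DMSO. Nonlytic luminescence from viable cells was read at each time point.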

[6] = qHTS RealTime-Glo MT Cell Viability Assay in HEK293 cells - 24 hour (AID 1224886); also: nearly all actives have a fitted effect of over 50% in size; also: potency is read from the fitted curve at half-maximal effect
How it was run: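 HEK293 cells were seeded at 600 cells/well together with NanoLuc luciferase and cell-permeant prosubstrate, preincubated 5 h at 37 C/5% CO2, then given compound in DMSO by pintool. Luminescence from viable-cell prosubstrate reduction was read repeatedly over 40 h.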

[7] = qHTS RealTime-Glo MT Cell Viability Assay in HEK293 cells - 8 hour (AID 1224887); also: nearly all actives have a fitted effect of over 50% in size; also: potency is read from the fitted curve at half-maximal effect
How it was run: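 qHTS format; HEK293 cells with NanoLuc/prosubstrate reagent, 37 C/5% CO2 for 5 h pre-dosing; compounds 23 nL in DMSO; luminescence at each time point reflects viable cells.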

[8] = A CellTox Green Cytotoxicity Assay to monitor cytotoxicity in HEK293 cells - 16 hour (AID 1224888); also: nearly all actives have a fitted effect of over 35% in size; also: potency is read from the fitted curve at half-maximal effect
How it was run: as §1

[9] = qHTS RealTime-Glo MT Cell Viability Assay in HepG2 cells - 0 hour (AID 1224889); also: nearly all actives have a fitted effect of over 50% in size
How it was run: as §3

[10] = A CellTox Green Cytotoxicity Assay to monitor cytotoxicity in HepG2 cells - 8 hour (AID 1224890); also: nearly all actives have a fitted effect of over 45% in size; also: potency is read from the fitted curve at half-maximal effect
How it was run: as §2

[11] = qHTS assay to identify small molecule antagonists of the estrogen receptor alpha (ER-alpha) signaling pathway using the BG1 cell line in the presence of 0.1 nM 17-beta-estradiol - cell viability counter screen (AID 1259241); also: nearly all actives have a fitted effect of over 40% in size; also: potency is read from the fitted curve at half-maximal effect
How it was run: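 The cell line endogenously expresses full-length ER-alpha and carries four EREs driving luciferase. Cells are cultured 5 days hormone-free, treated 22 hr with compounds and 0.1 nM estradiol, then viability is read by fluorescence.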

[12] = qHTS assay to identify small molecule antagonists of the androgen receptor (AR) signaling pathway using the MDA cell line in the presence of 0.5 nM R1881 - cell viability counter screen (AID 1259242); also: nearly all actives have a fitted effect of over 45% in size; also: potency is read from the fitted curve at half-maximal effect
How it was run: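 Fluorescence from CellTiter-Fluor, which reports protease activity of live cells, was read 30 min after reagent addition to MDA-kb2 cells that had been incubated 16 hr with compound and 0.5 nM R1881.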

[13] = molecular target: Estrogen receptor (Homo sapiens) (UniProt P03372); experiment: qHTS assay to identify small molecule antagonists of the estrogen receptor alpha (ER-alpha) signaling pathway using the BG1 cell line in the presence of 0.1 nM 17-beta-estradiol (AID 1259244); also: nearly all actives have a fitted effect of over 50% in size; also: potency is read from the fitted curve at half-maximal effect
How it was run: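 Quantitative high-throughput screen in VM7Luc4E2 cells: compound plus 0.1 nM E2 (final), 22 h, 37C, 5% CO2; ONE-Glo added, 30 min room temperature, luminescence measured.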

[14] = qHTS assay to identify small molecule HDAC inhibitors (AID 1259364); also: top concentration of the series differs between compounds; nearly all actives have a fitted effect of over 45% in size
How it was run: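 Endogenous HDAC class I/II activity was measured in wild-type HCT-116 cells by HDAC-Glo luminescence after 2 h compound treatment.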

[15] = qHTS assay to identify small molecule HDAC inhibitors - cell viability counter screen (AID 1259365); also: nearly all actives have a fitted effect of over 50% in size; also: potency is read from the fitted curve at half-maximal effect
How it was run: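 Viability readout: CellTiter-Glo luminescence. Wild-type HCT-116 cells, 2hr compound treatment following overnight attachment at 37 C.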

[16] = qHTS assay to identify small molecule agonists of the sonic hedgehog signaling (Shh) pathway - cell viability counter screen (AID 1259366); also: nearly all actives have a fitted effect of over 50% in size; also: potency is read from the fitted curve at half-maximal effect
How it was run: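 Viability measured fluorometrically (CellTiter-Fluor, 1hr, 37C) in 3T3 Gli1-Luc reporter cells after 23hr compound exposure within a 24hr incubation at 37C/5% CO2.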

[17] = qHTS assay to identify small molecule antagonists of the sonic hedgehog signaling (Shh) pathway - cell viability counter screen (AID 1259367); also: nearly all actives have a fitted effect of over 55% in size; also: potency is read from the fitted curve at half-maximal effect
How it was run: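 Using CellTiter-Fluor, viability of Gli1-Luc reporter 3T3 cells is read by fluorescence in the wells used for the Shh luciferase assay. Treatment lasts 23 hr with conditioned medium, then reagent 1 hr at 37C.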

[18] = qHTS assay to identify small molecule agonists of the sonic hedgehog signaling (Shh) pathway (AID 1259368; calls by dose curve;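 also: NIH/3T3-derived 3T3Gli1-Luc cells carrying a stable Gli1-driven firefly luciferase reporter; series mostly up to about 92 µM; nearly all actives have a fitted effect of over 15% in size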)
How it was run: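 Luminescent signal was taken as a measure of Gli1-controlled luciferase expression in stably transfected NIH/3T3-derived cells that had been treated for 24 hr with compounds delivered in DMSO.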

[19] = molecular target: Androgen receptor (Homo sapiens) (UniProt P10275); experiment: qHTS assay to identify small molecule antagonists of the androgen receptor (AR) signaling pathway using the MDA cell line in the presence of 0.5 nM R1881 (AID 1259243); also: nearly all actives have a fitted effect of over 50% in size
How it was run: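 Inhibition of R1881 (0.5 nM final) induced reporter signal was measured in human MDA-kb2 cells; note the MMTV promoter also responds to GR. Exposure lasted 16 hr at 37C.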

[20] = qHTS assay to identify small molecule phospholipidosis (PLD) inducers (AID 1259344; active = well fitted curve in the direction sought with a large enough effect; an effect the other way counts as inactive or inconclusive)
How it was run: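 Fluorescent phospholipid staining (LipidTOX Red) measured by automated microscopy in fixed HepG2 cells after 24 h treatment; nuclei counterstained with Hoechst 33342; amiodarone as reference inducer.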

Sequence of Estrogen receptor (Homo sapiens) (P03372 whole entry, looked up): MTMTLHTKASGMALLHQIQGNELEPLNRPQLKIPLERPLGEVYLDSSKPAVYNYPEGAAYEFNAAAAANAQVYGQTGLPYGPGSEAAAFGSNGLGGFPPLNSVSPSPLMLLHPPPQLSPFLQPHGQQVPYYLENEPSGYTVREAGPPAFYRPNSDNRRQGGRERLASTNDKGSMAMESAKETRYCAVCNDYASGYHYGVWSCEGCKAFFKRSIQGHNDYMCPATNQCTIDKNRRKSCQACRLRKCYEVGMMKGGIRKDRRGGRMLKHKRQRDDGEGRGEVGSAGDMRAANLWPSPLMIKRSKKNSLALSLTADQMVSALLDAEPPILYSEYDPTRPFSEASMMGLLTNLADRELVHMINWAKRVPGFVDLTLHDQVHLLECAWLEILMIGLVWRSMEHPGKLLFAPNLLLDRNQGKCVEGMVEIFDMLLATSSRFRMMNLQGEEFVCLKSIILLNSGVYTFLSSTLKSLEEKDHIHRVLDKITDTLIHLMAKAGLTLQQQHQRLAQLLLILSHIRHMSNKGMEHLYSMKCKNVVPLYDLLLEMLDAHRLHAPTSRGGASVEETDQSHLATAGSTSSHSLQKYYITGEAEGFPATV
Sequence of Androgen receptor (Homo sapiens) (P10275 whole entry, looked up): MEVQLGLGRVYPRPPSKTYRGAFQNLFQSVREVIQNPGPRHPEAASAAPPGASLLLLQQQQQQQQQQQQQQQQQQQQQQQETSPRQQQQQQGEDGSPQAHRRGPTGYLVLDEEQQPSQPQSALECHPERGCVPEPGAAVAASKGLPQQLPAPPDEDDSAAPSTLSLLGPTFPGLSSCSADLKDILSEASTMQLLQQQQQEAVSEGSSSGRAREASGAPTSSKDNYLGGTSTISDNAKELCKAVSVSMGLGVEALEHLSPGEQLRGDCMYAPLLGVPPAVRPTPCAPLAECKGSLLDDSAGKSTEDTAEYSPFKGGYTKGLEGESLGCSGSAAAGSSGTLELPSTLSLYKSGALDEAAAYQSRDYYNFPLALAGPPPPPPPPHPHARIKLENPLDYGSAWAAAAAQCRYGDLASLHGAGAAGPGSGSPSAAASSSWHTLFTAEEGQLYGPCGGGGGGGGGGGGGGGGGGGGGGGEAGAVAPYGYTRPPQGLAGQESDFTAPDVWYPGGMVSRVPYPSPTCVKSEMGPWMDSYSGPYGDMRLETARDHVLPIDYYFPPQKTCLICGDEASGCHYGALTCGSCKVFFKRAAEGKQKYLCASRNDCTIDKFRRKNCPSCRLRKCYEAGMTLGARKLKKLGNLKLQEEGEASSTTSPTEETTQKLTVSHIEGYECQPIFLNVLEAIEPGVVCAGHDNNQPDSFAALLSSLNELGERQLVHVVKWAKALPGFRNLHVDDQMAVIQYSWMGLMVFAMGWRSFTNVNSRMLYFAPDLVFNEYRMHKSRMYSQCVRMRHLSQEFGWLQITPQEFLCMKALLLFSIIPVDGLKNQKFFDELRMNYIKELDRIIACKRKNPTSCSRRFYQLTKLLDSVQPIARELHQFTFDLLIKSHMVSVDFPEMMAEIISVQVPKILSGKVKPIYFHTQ

SMILES	Potency [1]	Potency [2]	Potency [3]	Potency [4]	Potency [5]	Potency [6]	Potency [7]	Potency [8]	Potency [9]	Potency [10]	Potency [11]	Potency [12]	Potency [13]	Potency [14]	Potency [15]	Potency [16]	Potency [17]	Potency [18]	Potency [19]	Potency [20]
CC(=[OH+])/C=C(/C)[O-].CC(=[OH+])/C=C(\C)[O-].CC(=[OH+])/C=C(\C)[O-].[Al]	inactive	inactive	inactive	inactive	inactive	inactive	inactive	inactive	inactive	inactive	inactive	inactive	inactive	inactive	inactive	inactive	inactive	inactive		
Cc1ccc(OP(=O)(Oc2ccccc2)Oc2ccccc2)cc1	inactive	inactive	inactive	inactive	inactive	inactive	inactive	inactive	inactive	inactive	inactive	inactive	inactive	inactive	inactive	inactive	inactive	inactive		
C[C@]12CC[C@H](O)C[C@H]1CC[C@@H]1[C@@H]2C[C@@H](O)[C@]2(C)[C@@H](C3=CC(=O)OC3)CC[C@]12O	inactive	inactive	inactive	inactive	inactive	0.616 µM (active)	inactive	inactive	inactive	inactive	inactive	inactive		inactive	inactive		inactive		inactive	
CCC[CH2][Sn]([CH2]CCC)([CH2]CCC)[O]C(=O)c1ccccc1	0.977 µM (active)	inactive	0.692 µM (active)	11 µM (active)	0.616 µM (active)	0.389 µM (active)	0.871 µM (active)	4.36 µM (active)	inactive	1.1 µM (active)	21.7 µM (active)	1.54 µM (active)	0.486 µM (active)	inactive	19.3 µM (active)	0.686 µM (active)	0.864 µM (active)	inactive		
C[As+](C)(C)CC(=O)[O-]	inactive	inactive	inactive	inactive	inactive	inactive	inactive	inactive	inactive	inactive	inactive	inactive	inactive	inactive	inactive	inactive		inactive	inactive	
COC12CC[C@@]3(C[C@@H]1C(C)(O)C(C)(C)C)[C@H]1Cc4ccc(O)c5c4[C@@]3(CCN1CC1CC1)[C@H]2O5 (stereo not given in full)	38.6 µM (active)	inactive	38.6 µM (active)	24.4 µM (active)	43.4 µM (active)	34.4 µM (active)	38.6 µM (active)	21.7 µM (active)	inactive	43.4 µM (active)	60.7 µM (active)	54.1 µM (active)	24.2 µM (active)	inactive	inactive	24.2 µM (active)	17.1 µM (active)	inactive		inactive
Fc1ccc(Oc2ccnc3cc(Cl)cc(Cl)c23)cc1	inactive	inactive	inactive	inactive	inactive	11 µM (active)	7.76 µM (active)	inactive	inactive	inactive	inactive	inactive	inactive	inactive	inactive	inactive	inactive	inactive		
